From the supplement of paper PMC10849652
The full data set covers some 8,800 targets. This sample favours those with a hit. About 0.5% of all pairs of compound and target were hits. A number with no mark means an inactive call.

Legend:
Assay in all cases: log2 fold change, soluble protein after heating vs DMSO (PISA); higher = thermal stabilisation; K562 lysate, 10 uM; active = over 0.2 and 3.5 SD of the protein, either way, in both replicates (recomputed)
[1] = compound: Cc1cn(-c2cc(NC(=O)c3ccc(C)c(Nc4nccc(-c5cccnc5)n4)c3)cc(C(F)(F)F)c2)cn1 [nilotinib]
Method in brief: (§1)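 Pellets of K562 cells were dounce-homogenised in PBS pH 7.4 with 1 mM MgCl2, and the crude extract was held at 1 mg/mL protein for a 30 min treatment with 10 μM compound. Aliquots were heated for 3 min over 48°C-58°C and pooled before NP-40 was added to 0.5% at 4°C. The supernatant from 21,000xg for 90 min was quantified by TMTpro 16plex LC-MS/MS with channel sums equalised. Values are reported from duplicates as log-two fold change in thermal stability relative to solvent controls.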

[2] = compound: Cc1nc(Nc2n[nH]c3c2CN(C(=O)N[C@H](CN(C)C)c2ccccc2)C3(C)C)c2sccc2n1
Method in brief: as §1

[3] = compound: Cc1nc(Nc2ncc(C(=O)Nc3c(C)cccc3Cl)s2)cc(N2CCN(CCO)CC2)n1 [dasatinib]
Method in brief: as §1

[4] = compound: Cc1ncc(-c2ccnc(Nc3ccc(S(C)(=O)=O)cc3)n2)n1C(C)C
Method in brief: as §1

[5] = compound: Cn1cc(-c2ccc3c(c2)CCN3C(=O)Cc2cccc(C(F)(F)F)c2)c2c(N)ncnc21
Method in brief: as §1

[6] = compound: Cn1cc(CNCC2CCN(c3ncc(C(=O)NO)cn3)CC2)c2ccccc21 [quisinostat]
Method in brief: as §1

[7] = compound: Cn1cncc1[C@@](N)(c1ccc(Cl)cc1)c1ccc2c(c1)c(-c1cccc(Cl)c1)cc(=O)n2C [tipifarnib]
Method in brief: as §1

[8] = compound: NC(=O)Nc1cc(-c2cccc(F)c2)sc1C(=O)N[C@H]1CCCNC1
Method in brief: as §1

[9] = compound: NC(=O)c1cnc(N[C@@H]2CCCC[C@@H]2N)nc1Nc1cccc(-n2nccn2)c1
Method in brief: as §1

[10] = compound: NC1(c2ccc(-c3nc4ccn5c(=O)[nH]nc5c4cc3-c3ccccc3)cc2)CCC1
Method in brief: as §1

[11] = compound: NCC(=O)Nc1ccc(-n2nc(C(F)(F)F)cc2-c2ccc3c(ccc4ccccc43)c2)cc1
Method in brief: as §1

[12] = compound: O=C(CCCCCCC(=O)Nc1ccccc1)NO [vorinostat]
Method in brief: as §1

[13] = compound: O=C(O)c1ccc2c(c1)nc(Nc1cccc(Cl)c1)c1ccncc12 [silmitasertib]
Method in brief: as §1

[14] = compound: O=C1NC(=O)C(c2cnc3ccccn23)=C1c1cn2c3c(cc(F)cc13)CN(C(=O)N1CCCCC1)CC2
Method in brief: as §1

[15] = compound: c1cn2cc(-c3ccc4cn[nH]c4c3)nc(Nc3ccc(N4CCOCC4)cc3)c2n1 [entospletinib]
Method in brief: as §1

UniProt Q8N2K0, sequence (Q8N2K0 whole entry, looked up): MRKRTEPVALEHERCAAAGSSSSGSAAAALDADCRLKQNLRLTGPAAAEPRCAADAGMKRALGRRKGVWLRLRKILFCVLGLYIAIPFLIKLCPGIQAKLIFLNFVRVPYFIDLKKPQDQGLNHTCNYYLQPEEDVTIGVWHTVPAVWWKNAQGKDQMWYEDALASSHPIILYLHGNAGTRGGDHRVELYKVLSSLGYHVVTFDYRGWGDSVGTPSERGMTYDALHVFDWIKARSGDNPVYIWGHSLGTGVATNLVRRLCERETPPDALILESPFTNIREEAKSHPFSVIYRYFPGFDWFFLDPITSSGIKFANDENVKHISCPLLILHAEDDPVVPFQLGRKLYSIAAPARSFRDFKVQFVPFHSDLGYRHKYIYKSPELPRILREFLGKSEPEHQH
UniProt Q9Y4X0, sequence (Q9Y4X0 whole entry, looked up): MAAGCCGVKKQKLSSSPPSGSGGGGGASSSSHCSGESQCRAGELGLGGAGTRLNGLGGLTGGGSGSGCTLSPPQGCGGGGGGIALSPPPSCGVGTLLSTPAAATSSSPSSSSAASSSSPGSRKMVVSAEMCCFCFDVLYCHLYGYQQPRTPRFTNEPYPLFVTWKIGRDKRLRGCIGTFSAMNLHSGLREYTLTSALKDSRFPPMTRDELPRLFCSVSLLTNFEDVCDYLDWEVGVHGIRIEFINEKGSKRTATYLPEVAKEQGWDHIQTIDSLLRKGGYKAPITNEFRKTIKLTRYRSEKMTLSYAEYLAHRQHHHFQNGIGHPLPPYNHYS
UniProt Q9Y303, sequence (Q9Y303 whole entry, looked up): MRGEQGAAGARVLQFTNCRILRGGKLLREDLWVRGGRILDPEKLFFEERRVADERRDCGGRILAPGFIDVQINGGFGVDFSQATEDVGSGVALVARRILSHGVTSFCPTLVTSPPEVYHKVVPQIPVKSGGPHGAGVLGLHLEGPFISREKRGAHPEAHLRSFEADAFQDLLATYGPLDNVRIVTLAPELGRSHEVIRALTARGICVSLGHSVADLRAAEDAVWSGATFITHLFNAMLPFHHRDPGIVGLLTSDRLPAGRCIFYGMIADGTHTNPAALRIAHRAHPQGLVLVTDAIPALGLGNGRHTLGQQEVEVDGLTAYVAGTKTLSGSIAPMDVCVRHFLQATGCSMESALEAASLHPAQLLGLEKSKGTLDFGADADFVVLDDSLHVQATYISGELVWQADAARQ
UniProt P42330, sequence (P42330 whole entry, looked up): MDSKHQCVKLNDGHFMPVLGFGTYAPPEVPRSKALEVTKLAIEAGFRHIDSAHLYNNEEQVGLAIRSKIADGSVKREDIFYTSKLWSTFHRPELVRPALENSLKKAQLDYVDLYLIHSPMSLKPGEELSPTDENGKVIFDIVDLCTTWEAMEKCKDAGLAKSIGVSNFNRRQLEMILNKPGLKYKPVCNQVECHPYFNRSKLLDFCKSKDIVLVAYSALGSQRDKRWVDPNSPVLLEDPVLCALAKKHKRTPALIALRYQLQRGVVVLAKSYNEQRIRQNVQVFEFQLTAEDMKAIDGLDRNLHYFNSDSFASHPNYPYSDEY
UniProt P52895, sequence (P52895 whole entry, looked up): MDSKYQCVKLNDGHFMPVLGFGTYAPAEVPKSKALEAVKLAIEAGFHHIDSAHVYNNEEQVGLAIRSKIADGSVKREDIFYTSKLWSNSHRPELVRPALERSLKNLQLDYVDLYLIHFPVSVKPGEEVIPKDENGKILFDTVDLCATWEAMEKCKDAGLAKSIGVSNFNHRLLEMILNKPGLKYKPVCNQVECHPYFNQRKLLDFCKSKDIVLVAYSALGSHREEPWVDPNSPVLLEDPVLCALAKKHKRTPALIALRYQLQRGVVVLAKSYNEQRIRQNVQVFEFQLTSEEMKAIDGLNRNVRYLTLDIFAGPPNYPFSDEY
UniProt O00170, sequence (O00170 whole entry, looked up): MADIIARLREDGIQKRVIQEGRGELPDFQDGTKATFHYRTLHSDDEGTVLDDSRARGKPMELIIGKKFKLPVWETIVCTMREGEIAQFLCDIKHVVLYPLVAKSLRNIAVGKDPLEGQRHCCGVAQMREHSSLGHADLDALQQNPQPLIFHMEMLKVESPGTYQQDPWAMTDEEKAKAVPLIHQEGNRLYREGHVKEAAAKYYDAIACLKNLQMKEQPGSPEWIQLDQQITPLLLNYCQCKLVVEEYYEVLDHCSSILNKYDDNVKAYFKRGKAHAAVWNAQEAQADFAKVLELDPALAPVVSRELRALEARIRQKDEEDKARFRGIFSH
UniProt P16219, sequence (P16219 whole entry, looked up): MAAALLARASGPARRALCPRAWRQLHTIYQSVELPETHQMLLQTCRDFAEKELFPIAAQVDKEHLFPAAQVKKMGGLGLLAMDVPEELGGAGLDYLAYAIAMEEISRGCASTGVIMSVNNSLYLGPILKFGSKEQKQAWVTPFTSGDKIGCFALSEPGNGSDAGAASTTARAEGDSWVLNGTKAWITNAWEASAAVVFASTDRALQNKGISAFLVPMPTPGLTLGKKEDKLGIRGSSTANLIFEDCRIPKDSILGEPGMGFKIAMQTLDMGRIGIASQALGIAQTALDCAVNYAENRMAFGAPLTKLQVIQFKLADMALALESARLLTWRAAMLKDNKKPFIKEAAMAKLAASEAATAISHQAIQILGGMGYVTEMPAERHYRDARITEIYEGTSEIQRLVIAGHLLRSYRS
UniProt Q99943, sequence (Q99943 whole entry, looked up): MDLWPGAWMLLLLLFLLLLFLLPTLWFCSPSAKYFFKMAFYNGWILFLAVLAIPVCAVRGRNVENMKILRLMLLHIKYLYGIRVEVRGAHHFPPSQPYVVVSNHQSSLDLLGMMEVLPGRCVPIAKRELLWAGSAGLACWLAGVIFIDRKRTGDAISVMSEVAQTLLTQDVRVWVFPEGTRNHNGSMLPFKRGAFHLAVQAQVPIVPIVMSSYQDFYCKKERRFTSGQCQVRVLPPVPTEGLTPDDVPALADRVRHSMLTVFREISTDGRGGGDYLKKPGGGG
UniProt Q8IZP0, sequence (Q8IZP0 whole entry, looked up): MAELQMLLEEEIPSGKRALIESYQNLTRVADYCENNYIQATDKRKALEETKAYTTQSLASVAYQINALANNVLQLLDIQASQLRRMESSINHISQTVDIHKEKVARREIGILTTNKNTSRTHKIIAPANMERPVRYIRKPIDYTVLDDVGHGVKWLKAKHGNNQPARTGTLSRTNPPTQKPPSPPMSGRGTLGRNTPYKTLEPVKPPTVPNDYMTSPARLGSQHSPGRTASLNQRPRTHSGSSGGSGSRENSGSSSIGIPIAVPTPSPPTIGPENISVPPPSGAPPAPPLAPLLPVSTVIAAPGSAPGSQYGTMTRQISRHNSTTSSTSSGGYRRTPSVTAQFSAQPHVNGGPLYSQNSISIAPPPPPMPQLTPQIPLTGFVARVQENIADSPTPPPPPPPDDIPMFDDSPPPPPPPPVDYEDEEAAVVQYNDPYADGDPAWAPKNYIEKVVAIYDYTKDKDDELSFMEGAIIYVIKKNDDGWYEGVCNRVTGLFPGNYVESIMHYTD
UniProt Q9UG63, sequence (Q9UG63 whole entry, looked up): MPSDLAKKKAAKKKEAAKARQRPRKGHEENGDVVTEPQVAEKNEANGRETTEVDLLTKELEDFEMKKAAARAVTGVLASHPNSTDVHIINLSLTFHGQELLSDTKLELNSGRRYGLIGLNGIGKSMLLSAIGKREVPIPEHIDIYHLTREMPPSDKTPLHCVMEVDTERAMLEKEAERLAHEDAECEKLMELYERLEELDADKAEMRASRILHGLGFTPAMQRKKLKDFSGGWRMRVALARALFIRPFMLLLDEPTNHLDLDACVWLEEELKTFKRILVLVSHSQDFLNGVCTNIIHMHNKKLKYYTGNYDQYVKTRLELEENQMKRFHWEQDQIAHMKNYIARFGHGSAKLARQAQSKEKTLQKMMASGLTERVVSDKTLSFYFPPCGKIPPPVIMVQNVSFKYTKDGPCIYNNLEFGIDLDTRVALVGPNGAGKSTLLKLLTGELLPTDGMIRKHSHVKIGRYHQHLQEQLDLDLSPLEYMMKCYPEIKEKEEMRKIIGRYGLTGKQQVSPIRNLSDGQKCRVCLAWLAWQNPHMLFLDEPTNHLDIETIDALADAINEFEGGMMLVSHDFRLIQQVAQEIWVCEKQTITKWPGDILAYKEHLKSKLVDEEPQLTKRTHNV
UniProt O00116, sequence (O00116 whole entry, looked up): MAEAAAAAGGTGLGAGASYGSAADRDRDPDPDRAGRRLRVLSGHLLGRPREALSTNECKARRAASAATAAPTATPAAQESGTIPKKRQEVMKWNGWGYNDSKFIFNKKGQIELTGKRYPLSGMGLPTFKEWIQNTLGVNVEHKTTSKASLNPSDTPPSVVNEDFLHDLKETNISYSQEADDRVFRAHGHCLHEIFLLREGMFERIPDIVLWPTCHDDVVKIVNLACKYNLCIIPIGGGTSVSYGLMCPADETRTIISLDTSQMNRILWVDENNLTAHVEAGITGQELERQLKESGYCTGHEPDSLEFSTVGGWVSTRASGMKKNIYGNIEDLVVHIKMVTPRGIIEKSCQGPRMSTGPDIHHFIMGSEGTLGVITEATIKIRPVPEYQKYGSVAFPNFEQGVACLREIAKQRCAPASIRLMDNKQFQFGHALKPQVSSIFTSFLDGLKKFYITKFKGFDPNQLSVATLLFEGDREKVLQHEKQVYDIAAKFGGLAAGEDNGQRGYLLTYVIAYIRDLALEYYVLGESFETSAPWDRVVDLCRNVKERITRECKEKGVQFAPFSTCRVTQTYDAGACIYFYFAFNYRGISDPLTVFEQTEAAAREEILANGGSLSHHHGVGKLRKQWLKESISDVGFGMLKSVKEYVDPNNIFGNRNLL

| Target | log2 fold change [1] | log2 fold change [2] | log2 fold change [3] | log2 fold change [4] | log2 fold change [5] | log2 fold change [6] | log2 fold change [7] | log2 fold change [8] | log2 fold change [9] | log2 fold change [10] | log2 fold change [11] | log2 fold change [12] | log2 fold change [13] | log2 fold change [14] | log2 fold change [15] |
| --- | --- | --- | --- | --- | --- | --- | --- | --- | --- | --- | --- | --- | --- | --- | --- |
| AGTPBP1 (UniProt Q9UPW5) | 0.077 | -0.205 | 0.038 | 0.1 | -0.032 | -0.197 | 0.207 | 0.038 | 0.045 | 0.115 | 0.125 | -0.033 | -0.012 | 0.11 | 0.035 |
| ANKRD10 (UniProt Q9NXR5) | -0.042 | -0.021 | -0.05 | 0.021 | 0.012 | 0.001 | -0.028 | 0.036 | 0.168 | -0.029 | 0 | -0.589 (active) | 0.037 | -0.066 |  |
| AMMECR1 (UniProt Q9Y4X0) | -0.005 | -0.025 | -0.037 | 0.017 | 0.035 | -0.054 | 0.022 | 0.021 | 0.007 | -0.024 | 0.004 | -0.387 (active) | 0.003 | -0.016 | 0 |
| ALDH1B1 (UniProt P30837) | 0.096 | -0.015 | -0.022 | 0.013 | 0.034 | 0.118 | 0.05 | 0.046 | 0.011 | 0.003 | 0.027 | 1.15 (active) | -0.051 | -0.022 | 0.033 |
| APOB (UniProt P04114) | -0.002 | 0.022 | -0.096 | -0.017 | -0.038 | -0.092 | 0.033 | 0.013 | -0.035 | 0.008 | 0.063 | 0.154 | 0.007 | -0.012 | 0.05 |
| AGL (UniProt P35573) | -0.024 | -0.007 | -0.027 | -0.005 | 0.028 | -0.016 | 0.016 | 0.038 | 0.016 | -0.007 | 0 | -0.275 (active) | 0.035 | 0.001 | -0.018 |
| AIP (UniProt O00170) | 0.024 | -0.001 | 0.018 | 0.028 | 0.008 | 0.007 | 0.027 | -0.011 | -0.016 | 0.024 | -0.001 | -0.061 | -0.032 | 0.003 | -0.003 |
| ASPH (UniProt Q12797) | -0.033 | -0.025 | 0.089 | 0.011 | -0.019 | -0.02 | 0.004 | -0.005 | -0.009 | -0.013 | 0 | 0.131 | -0.008 | 0.029 | -0.016 |
| ABI1 isoform 9 (UniProt Q8IZP0) | -0.006 | -0.004 | -0.001 | -0.02 | -0.016 | 0.003 | -0.01 | -0.023 | 0.003 | 0.032 | 0.046 | 0.026 | -0.025 | 0.03 | 0.018 |
| AKR1C2 (UniProt P52895) | 0.02 | -0.031 | -0.006 | -0.009 | -0.045 | -0.043 | 0 | 0.019 | -0.039 | -0.034 | -0.008 | 0.504 (active) | -0.011 | 0.052 | -0.014 |
| AP3D1 isoform 5 (UniProt O14617) | -0.001 | 0.018 | -0.043 | 0.002 | 0.003 | -0.002 | -0.002 | 0.016 | -0.007 | 0.03 | -0.001 | -0.015 | -0.003 | 0.012 | 0.006 |
| AMDHD2 isoform 3 (UniProt Q9Y303) | 0.011 | -0.076 | -0.043 | -0.027 | 0.026 | 0.035 | 0.01 | -0.011 | -0.022 | 0.002 | 0.038 | 0.088 | -0.004 | -0.002 | 0.056 |
| AGPAT1 (UniProt Q99943) | -0.021 | -0.004 | -0.069 | 0.055 | -0.062 | 0.043 | -0.058 | -0.028 | 0.028 | -0.003 | -0.027 | -0.27 (active) | 0.106 | -0.029 | 0.003 |
| ABHD16A (UniProt O95870) | -0.015 | 0.02 | 0.009 | 0.027 | -0.051 | 0.143 | -0.012 | -0.014 | -0.003 | -0.054 | 0.007 | 0.906 (active) | -0.1 | -0.056 | -0.01 |
| AGPS (UniProt O00116) | -0.014 | -0.021 | -0.033 | 0.05 | 0.008 | 0.064 | -0.015 | 0.014 | 0.004 | 0.003 | -0.015 | 0.365 (active) | -0.007 | -0.007 | -0.005 |
| ACADS (UniProt P16219) | 0.278 (active) | -0.04 | -0.002 | -0.025 | 0.033 | -0.009 | -0.018 | 0.032 | 0.01 | 0.017 | -0.005 | 0.217 | -0.089 | 0.017 | -0.021 |
| ABHD12 isoform 2 (UniProt Q8N2K0) | 0.005 | -0.004 | 0.028 | 0.058 | -0.068 | 0.044 | -0.077 | -0.025 | -0.02 | 0.019 | -0.003 | 0.392 (active) | -0.026 | -0.023 | -0.023 |
| ABCF2 isoform 2 (UniProt Q9UG63) | 0.001 | -0.001 | -0.036 | -0.024 | 0.005 | -0.022 | 0.002 | 0.042 | -0.002 | -0.023 | 0.103 | -0.326 (active) | 0.054 | 0.016 | -0.028 |
| AKR1C3 (UniProt P42330) | -0.007 | 0.046 | 0.209 | -0.079 | -0.038 | -0.055 | 0.04 | 0.036 | -0.059 | -0.013 | -0.009 | 0.546 (active) | 0.044 | 0.009 | 0.059 |
